Many of the other results were omitted from the sample, so the strongest signals are more common in it than they were.

Holding throughout (assay): glycan array binding signal (z-score within array); higher = stronger binding
What all share (settings): glycan notation: IUPAC condensed, linker removed

Experiment [1] concerns the target Neu5Ac(a2-3)Gal(b1-4)[Fuc(a1-3)]GlcNAc(b1-3)GalNAc. The method, boiled down:
(§1)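 The Consortium for Functional Glycomics database supplied 3228 glycan arrays, of which those lacking an available protein sequence were dropped. The binding signal, a within-array Z-score, was averaged across arrays of the same protein sequence and across linkers. Negative scores can be read as non-binding.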

The next experiment concerns the target Neu5Ac(a2-3)GalNAc. The method in brief:
as §1

The target in the next experiment is Neu5Ac(a2-6)Gal. The method in brief:
as §1

The target in experiment [2] is Neu5Ac(a2-8)Neu5Ac(a2-8)Neu5Ac(a2-8)Neu5Ac(a2-3)[GalNAc(b1-4)]Gal(b1-4)Glc. The method in brief: as §1
The target in experiment [3] is Fuc(a1-2)Gal(b1-3)GalNAc(a1-3)[Fuc(a1-2)]Gal(b1-4)Glc. The method, boiled down:
as §1

Experiment [4] has as its target Fuc(a1-2)Gal(b1-3)GlcNAc(b1-3)Gal(b1-4)Glc. The method, boiled down:
as §1

A further experiment has as its target Fuc(a1-2)Gal(b1-4)Glc6S. The method, boiled down: as §1
Experiment [5] deals with Fuc(a1-2)[Gal(a1-3)]Gal(b1-4)[Fuc(a1-3)]GlcNAc. The method in brief:
as §1

The target in experiment [6] is Fuc(a1-2)[GalNAc(a1-3)]Gal. The method in brief:
as §1

In experiment [7] the target is Fuc(a1-2)[GalNAc(a1-3)]Gal(b1-4)GlcNAc(b1-3)Gal(b1-4)GlcNAc(b1-3)Gal(b1-4)GlcNAc. The method in brief:
as §1

Experiment [8] addresses Fuc(a1-3)[Gal(b1-4)]GlcNAc(b1-3)GalNAc. The method in brief:
as §1

Experiment [9] has as its target Fuc(a1-3)[Gal3S(b1-4)]GlcNAc. The method, boiled down:
as §1

In experiment [10] the target is Gal(b1-3)GalNAc(a1-3)[Fuc(a1-2)]Gal(b1-4)Glc. The method in brief:
as §1

Experiment [11] has as its target Gal(b1-3)GlcNAc(b1-6)Gal(b1-4)GlcNAc. The method in brief: as §1
In a further experiment the target is Gal(b1-4)GlcNAc. The method, boiled down:
as §1

In experiment [12] the target is Gal(b1-4)GlcNAc(b1-2)Man(a1-3)[Gal(b1-4)GlcNAc(b1-2)Man(a1-6)]Man(b1-4)GlcNAc(b1-4)GlcNAc. The method in brief:
as §1

The target in experiment [13] is Gal(b1-4)GlcNAc(b1-3)Gal(b1-3)GlcNAc. The method, boiled down: as §1
In experiment [14] the target is Gal(b1-4)GlcNAc(b1-3)Gal(b1-4)[Fuc(a1-3)]GlcNAc(b1-3)Gal(b1-4)[Fuc(a1-3)]GlcNAc. The method, boiled down: as §1
The target in another experiment is Gal6S(b1-4)GlcNAc6S. The method, boiled down: as §1
In the next experiment the target is GalNAc(b1-3)Gal. The method in brief: as §1
The target in another experiment is Glc(a1-4)Glc. The method, boiled down:
as §1

In the next experiment the target is GlcA(b1-3)GlcNAc. The method in brief:
as §1

Experiment [15] concerns the target GlcNAc(b1-2)Man(a1-3)[GlcNAc(b1-2)Man(a1-6)]Man(b1-4)GlcNAc(b1-4)GlcNAc. The method, boiled down: as §1
Experiment [16] concerns the target GlcNAc(b1-2)[GlcNAc(b1-4)]Man(a1-3)[GlcNAc(b1-2)Man(a1-6)]Man(b1-4)GlcNAc(b1-4)GlcNAc. The method, boiled down: as §1
Experiment [17] concerns the target GlcNAc(b1-3)[GlcNAc(b1-4)][GlcNAc(b1-6)]GlcNAc. The method, boiled down:
as §1

In experiment [18] the target is GlcNAc(b1-3)[GlcNAc(b1-6)]Gal(b1-4)GlcNAc. The method in brief: as §1
For experiment [19], the target named is GlcNAc(b1-4)[GlcNAc(b1-6)]GalNAc. The method, boiled down:
as §1

Experiment [20] has as its target Neu5Ac(a2-3)Gal(b1-3)GalNAc6S. The method in brief: as §1
In experiment [21] the target is Neu5Ac(a2-3)Gal(b1-3)GlcNAc6S. The method, boiled down: as §1
Experiment [22] has as its target Neu5Ac(a2-3)Gal(b1-3)[Fuc(a1-4)]GlcNAc(b1-3)Gal(b1-3)[Fuc(a1-4)]GlcNAc. The method, boiled down: as §1
The target in experiment [23] is Neu5Ac(a2-3)Gal(b1-3)[Neu5Ac(a2-6)]GalNAc. The method, boiled down: as §1
The target in experiment [24] is Neu5Ac(a2-3)Gal(b1-4)GlcNAc(b1-3)Gal(b1-4)[Fuc(a1-3)]GlcNAc. The method, boiled down: as §1
Another experiment addresses Neu5Ac(a2-6)Gal(b1-4)Glc. The method in brief:
as §1

Experiment [25] concerns the target Neu5Ac(a2-6)GlcNAc(b1-4)GlcNAc. The method, boiled down:
as §1

B1: Flo10 (Saccharomyces cerevisiae), P36170 (protein)
chain: MPVAARYIFLTGLFLLSVANVALGTTEACLPAGEKKNGMTINFYQYSLKDSSTYSNPSYMAYGYADAEKLGSVSGQTKLSIDYSIPCNGASDTCACSDDDATEYSASQVVPVKRGVKLCSDNTTLSSKTEKRENDDCDQGAAYWSSDLFGFYTTPTNVTVEMTGYFLPPKTGTYTFGFATVDDSAILSVGGNVAFECCKQEQPPITSTDFTINGIKPWNADAPTDIKGSTYMYAGYYYPIKIVYSNAVSWGTLPVSVVLPDGTEVNDDFEGYVFSFDDNATQAHCSVPNPAEHARTCVSSATSSWSSSEVCTECTETESTSYVTPYVTSSSWSSSEVCTECTETESTSTSTPYVTSSSSSSSEVCTECTETESTSYVTPYVSSSTAAANYTSSFSSSSEVCTECTETESTSTSTPYVTSSSWSSSEVCTECTETESTSYVTPYVSSSTAAANYTSSFSSSSEVCTECTETESTSTSTPYVTSSSSSSSEVCTECTETESTSYVTPYVSSSTAAANYTSSFSSSSEVCTECTETESTSTSTPYVTSSSWSSSEVCTECTETESTSYVTPYVSSSTAAANYTSSFSSSSEVCTECTETESTSTSTPYATSSTGTATSFTASTSNTMTSLVQTDTTVSFSLSSTVSEHTNAPTSSVESNASTFISSNKGSVKSYVTSSIHSITPMYPSNQTVTSSSVVSTPITSESSESSASVTILPSTITSEFKPSTMKTKVVSISSSPTNLITSYDTTSKDSTVGSSTSSVSLISSISLPSSYSASSEQIFHSSIVSSNGQALTSFSSTKVSSSESSESHRTSPTTSSESGIKSSGVEIESTSTSSFSFHETSTASTSVQISSQFVTPSSPISTVAPRSTGLNSQTESTNSSKETMSSENSASVMPSSSATSPKTGKVTSDETSSGFSRDRTTVYRMTSETPSTNEQTTLITVSSCESNSCSNTVSSAVVSTATTTINGITTEYTTWCPLSATELTTVSKLESEEKTTLITVTSCESGVCSETASPAIVSTATATVNDVVTVYSTWSPQATNKLAVSSDIENSASKASFVSEAAETKSISRNNNFVPTSGTTSIETHTTTTSNASENSDNVSASEAVSSKSVTNPVLISVSQQPRGTPASSMIGSSTASLEMSSYLGIANHLLTNSGISIFIASLLLAIV
Regarding B1, the “glycan array binding signal (z-score)” value is -0.323 in experiment [1], -0.639 with Neu5Ac(a2-3)GalNAc, 5.85 in the experiment with Neu5Ac(a2-6)Gal and 0.14 in [2].

B2: SSL (Salmo salar) (protein)
chain: TGAKGAEEGVVPAETRNQCPTGWFQFGSRCFMFVETARSWPLAERHCVSLGANLASVHSSADDQFLQAIAGCKTGAFSTTWIGGFDAVQDRLWFWSDGSEFDYQNWAKGEPNNSGGREPCIVINWGDEYRWNDIKCGNSFPSVCSKRICEIQKN
Regarding B2, the “glycan array binding signal (z-score)” value in [3] is -0.152; in experiment [4], -0.096; with Fuc(a1-2)Gal(b1-4)Glc6S, -0.137; in experiment [5], -0.154; in experiment [6], -0.165; in [7], -0.178. Further, the “glycan array binding signal (z-score)” value was -0.124 in [8]; -0.17 in experiment [9]; -0.165 in [10]; -0.163 in experiment [11]; -0.154 with Gal(b1-4)GlcNAc; -0.167 in experiment [12]. Besides, the “glycan array binding signal (z-score)” value in experiment [13] is -0.174; in experiment [14], -0.175; with Gal6S(b1-4)GlcNAc6S, -0.162; in the experiment with GalNAc(b1-3)Gal, -0.143; with Glc(a1-4)Glc, 2.63; with GlcA(b1-3)GlcNAc, 4.35. Moreover, the “glycan array binding signal (z-score)” value in experiment [15] was 3.12; in experiment [16] it was 6.65; in experiment [17], 11.7; in experiment [18] it was 6.68; in experiment [19], 8.49; in experiment [20] it was -0.18. The “glycan array binding signal (z-score)” value in experiment [21] is -0.167; in [22], -0.086; in experiment [23] it was -0.153; in experiment [24], -0.179; with Neu5Ac(a2-6)Gal(b1-4)Glc, -0.158; in experiment [25], 0.202.
